The test system of the experiment is Plasmodium falciparum NF54 stage V gametocytes. The experiment in a line: viability index relative to DMSO control (fraction); higher = less gametocyte killing. The settings on record: 2.5 µM, incubation time: 72 h. The method, boiled down: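 Compound at 2.5 µM was incubated for 72 hr at 37°C under low oxygen with P. falciparum NF54 stage V gametocytes (0.75% gametocytemia, 1.25% hematocrit, 10 µl, serum-free screening medium) in 1,536-well plates. Staining used 3 µl of 2.5 µM MitoTracker Red CMXRos plus 0.13% saponin for one to two hours, and red particles of 20–70 µm2 were counted in one imaged field per well. Each viability index is that count relative to the plate mean of solvent-only wells.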

[1] abbreviates: library set: Broad Institute DOS.
The mark [2] stands for this setting: library set: Broad Institute Blood Stage.

± gives the uncertainty stated by the source. The full ranking holds about 9,900 compounds; the median of “viability index relative to DMSO control” is about 1, and the lowest 2% start at about 0.85. For the sample, the lowest values were picked, then their nearest neighbours and some compounds at random.

Regarding `CCS(=O)(=O)N1C[C@@]2(C1)CN(CC1CCOCC1)[C@H](CO)c1c2c2ccc(OC)cc2n1C`, the viability index under setting [1] worked out at 0.985 ± 0.037.
Same read-out and setting: as for `O=C(Nc1ccccc1)N1CC(=O)N2[C@H](CO)[C@@H](c3ccc(C#CC4CCCCC4)cc3)[C@@H]2C1`, the figure is 1.04 ± 0.086.
Under setting [1], `CNC[C@H]1OCCCC[C@@H](C)Oc2ccc(NC(=O)Nc3ccc(OC)cc3)cc2C(=O)N([C@@H](C)CO)C[C@@H]1C` displayed a viability index of 0.965 ± 0.12.
Under setting [1], `O=C(Nc1cccc(F)c1)N1CCCCN2[C@@H](CO)[C@H](c3ccc(C#Cc4cccnc4)cc3)[C@@H]2C1` yielded a viability index of 1.05 ± 0.075.
In the case of `C/C=C/c1ccc([C@H]2[C@H]3CNC[C@@H]2N3S(=O)(=O)c2ccccc2C)cc1`, the viability index under setting [1] was found to be 1.04 ± 0.027.
Compound `CCCC(=O)Nc1ccc2c(c1)C(=O)N(C)C[C@@H](OC)[C@@H](C)CN(Cc1ccc(F)cc1)[C@@H](C)CO2` returned a viability index under setting [1] of 0.941 ± 0.11.
The same measure, in the same setting: the value for `Cc1noc(C)c1S(=O)(=O)Nc1ccc2c(c1)CC(=O)N([C@H](C)CO)C[C@H](C)[C@H](CN(C)Cc1ccc(Oc3ccccc3)cc1)O2` was 0.981 ± 0.01; that for `Cc1noc(C)c1NC(=O)N(C)C[C@@H]1OCc2cn(nn2)CCCC(=O)N([C@H](C)CO)C[C@@H]1C` was 1.08 ± 0.1; that for `O=C(c1ccc2c(c1)OCO2)N1C[C@@H]2N[C@H](C1)[C@H]2c1ccc(/C=C/c2ccccc2)cc1` was 1.05 ± 0.017.
As for `COc1ccc(NC(=O)N(C)C[C@H]2Oc3c(NC(=O)Nc4ccccc4)cccc3C(=O)N([C@@H](C)CO)C[C@H]2C)cc1`, the viability index under setting [2] came out at 0.724 ± 0.05.
Compound `COc1ccc2c3c([C@H](CO)N(C[C@]33CCN(CC3)C(=O)Nc3ccc(F)cc3F)C(=O)Nc3ccc(F)cc3)n(C)c2c1` registered a viability index under setting [1] of 1.04 ± 0.029.
Under setting [2], `C[C@@H]1CN([C@@H](C)CO)C(=O)c2cccc(NC(=O)c3nc4ccccc4s3)c2O[C@H]1CN(C)C(=O)Nc1ccc(C(F)(F)F)cc1` came in with a viability index of 0.811 ± 0.058.
Under setting [1], `COc1ccc(CN(C)C[C@@H]2OCc3cnnn3CCCC(=O)N([C@@H](C)CO)C[C@@H]2C)cc1` returned a viability index of 1.012 ± 0.0093.
The same measure, in the same setting: the value for `O=C(C[C@H]1C[C@@H]2c3cc(NC(=O)Nc4ccccc4)ccc3O[C@@H]2[C@H](CO)O1)NCc1ccccc1` was 1.06 ± 0.03.
In turn, `C[C@H](CO)N1C[C@H](C)[C@H](CN(C)S(=O)(=O)c2ccc(F)cc2)OCc2ccccc2-c2c(n(C)c3ccccc23)C1=O` came in with a viability index under setting [2] of 0.942 ± 0.045.
Still for that read-out and setting: the value for `COc1ccc2c3c([C@@H](CO)NC[C@]33CCN(Cc4ccc(cc4)-c4ccccn4)CC3)n(C)c2c1` was 0.946 ± 0.052; that for `C[C@H]1CN([C@@H](C)CO)C(=O)c2c(c3ccccc3n2C)-c2ccccc2CO[C@H]1CN(C)S(=O)(=O)c1ccc(Cl)cc1` was 0.738 ± 0.023.
In turn, `COCC#Cc1ccc([C@@H]2[C@@H](CO)N3CCCCN(Cc4cccnc4)C[C@@H]23)cc1` came in with a viability index under setting [1] of 1.06 ± 0.14.
On the same count and under the same terms, as for `N#C[C@@H]1N[C@H](CO)[C@H]1c1ccc(-c2cccc(F)c2)cc1`, the figure is 1.18 ± 0.088; as for `O=C(Nc1ccccc1F)N1CCCCN2[C@H](CO)[C@@H](c3ccc(/C=C/c4ccccc4)cc3)[C@H]2C1`, 0.859 ± 0.037; as for `CC(=O)N1C[C@@H]2N[C@H](C1)[C@H]2c1ccc(-c2ccccc2)cc1`, 1.11 ± 0.016.
Compound `C[C@H]1CN([C@@H](C)CO)C(=O)c2c(c3ccccc3n2C)-c2ccccc2CO[C@H]1CN(C)S(=O)(=O)c1ccc(F)cc1` gave a viability index under setting [2] of 0.929 ± 0.041.
Under setting [1], `C[C@H]1CN([C@@H](C)CO)C(=O)c2c(c3ccccc3n2C)-c2ccccc2CO[C@@H]1CN(C)C(=O)[C@@H](Cc1ccccc1)N(C)C` returned a viability index of 1.07 ± 0.11.
Same read-out and setting: the value for `COc1ccc(-c2ccccc2[C@@H]2[C@@H](CO)N(C(=O)C3CCC3)[C@H]2C#N)cc1` was 1.17 ± 0.15; that for `CN1C(=O)c2cc(NC(=O)Nc3ccc(Cl)cc3)ccc2OC[C@H]2O[C@@H](CC(=O)NCCN3CCCCC3)CC[C@H]21` was 1.01 ± 0.025.
Regarding `C[C@@H]1CN([C@@H](C)CO)C(=O)c2cccc(NC(=O)Nc3ccccc3)c2O[C@@H]1CN(C)C(=O)Nc1ccccc1`, the viability index under setting [2] stood at 0.703 ± 0.052.
With `CC(=O)NC[C@H]1[C@@H](c2ccc(C#Cc3ccccc3F)cc2)[C@@H](CO)N1C(C)=O`, the viability index under setting [1] was 1.05 ± 0.002.
Compound `CCCNC(=O)N1[C@H](C#N)[C@H](c2ccc(C#Cc3ccc(F)cc3)cc2)[C@@H]1CO` returned a viability index under setting [2] of 0.844 ± 0.021.
`CC(C)NC(=O)Nc1ccc2c(c1)C(=O)N(C)[C@@H]1CC[C@H](CC(=O)NCc3ccc(F)cc3)O[C@@H]1CO2` displayed a viability index under setting [1] of 1.11 ± 0.047.
For `OC[C@H]1[C@@H](c2ccc(-c3ccc(F)cc3)cc2)[C@@H]2CN(CCC(F)(F)F)CCCCN12`, the viability index under setting [2] was determined as 0.959 ± 0.057.
Compound `COc1ccc(S(=O)(=O)Nc2ccc3c(c2)CC(=O)N([C@H](C)CO)C[C@@H](C)[C@@H](CN(C)Cc2ccc(C(=O)Nc4ccccc4N)cc2)O3)cc1` showed a viability index under setting [1] of 0.956 ± 0.014.
Consider `COc1ccc2c3c([nH]c2c1)[C@@H](CO)N(C[C@]31CCN(CC1)C(=O)Nc1ccc(F)cc1F)C(C)=O`, for which, under setting [1], the viability index turned out to be 1.07 ± 0.056.
Consider `Cc1noc(C)c1S(=O)(=O)Nc1ccc2c(c1)C(=O)N([C@@H](C)CO)C[C@H](C)[C@@H](CN(C)C(=O)Nc1cccc3ccccc13)OCCCC[C@H](C)O2`, for which, under setting [1], the viability index was 0.984 ± 0.043.
On to `C[C@H](CO)N1C[C@H](C)[C@H](CN(C)C(=O)NC2CCCCC2)OCc2ccccc2-c2ccccc2C1=O`, for which the viability index under setting [1] turned out to be 1.03 ± 0.03.
`C[C@@H]1CCCCO[C@@H](CN(C)S(=O)(=O)c2cn(C)cn2)[C@H](C)CN([C@@H](C)CO)C(=O)c2cc(NC(=O)Nc3cccc4ccccc34)ccc2O1`: the viability index under setting [1] is 1.02 ± 0.062.

The values above are taken from the supplement of paper PMC4723716.
